Measurements as given in PubChem BioAssay AID720690 (Broad Institute, 2013).
Results with a measured potency or affinity are listed apart. Activity calls are given as the source filed them.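 Rule for the calls: active = every repeat run showing a signal drop whose fitted half-maximal concentration is at most twice the top tested concentration; inconclusive = repeat runs disagree, or flat partial drop, or poor fit; inactive = the rest.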

Experiment: general mammalian cell viability loss – activator set, cherry-pick, cytotoxicity control for miR-122 modulator project, dose response (AID 720690)

SMILES | outcome
c1ccc(-n2nnnc2NCCc2c[nH]c3ccccc23)cc1 | inactive
C[C@H]1CN([C@@H](C)CO)S(=O)(=O)c2ccc(-c3ccc(C(=O)N(C)C)cc3)cc2O[C@H]1CN(C)C(=O)C1CCC1 | inactive
O=C(CSc1nc2ccccc2s1)N1CCOCC1 | inactive
CCC(=O)N1[C@@H](CO)[C@H](c2ccccc2)[C@@H]1CN(C(C)C)S(C)(=O)=O | inactive
COCC(=O)Nc1ccc2c(c1)C(=O)N(C)[C@@H]1CC[C@@H](CC(=O)NC3CCCC3)O[C@@H]1CO2 | inactive
COCC(=O)Nc1ccc2c(c1)C(=O)N(C)[C@@H]1CC[C@H](CC(=O)Nc3cn(C)nc3C)O[C@H]1CO2 | inactive
C/C=C/c1ccc([C@@H]2[C@@H](CO)N(C(C)=O)[C@@H]2CN(C)C(=O)c2ccccn2)cc1 | inactive
CC(=O)Nc1ccc2c(c1)C(=O)N(C)[C@H]1CC[C@@H](CC(=O)NCc3ccc4c(c3)OCO4)O[C@@H]1CO2 | inactive
O=C(c1cccnc1)N1C[C@H]2[C@@H](c3ccccc31)[C@H](CO)N2C(=O)C1CCCC1 | inactive
CCC(=O)N1[C@H](CO)[C@@H](c2ccccc2)[C@H]1CN(C(C)C)S(C)(=O)=O | inactive
COCC(=O)NC[C@H]1[C@@H](c2ccc(C3=CCCC3)cc2)[C@H](CO)N1C(=O)C1CC1 | inactive
COC(=O)C[C@H]1CC[C@H]2[C@H](COc3ccc(NC(=O)c4cccc(F)c4)cc3C(=O)N2C)O1 | inactive
Cc1oc(-c2ccc(Cl)cc2)nc1CN1CCCC(C(=O)NCc2ccco2)C1 (centres undefined) | inactive
O=C(CN1CCOCC1)NC[C@@H]1N[C@@H](CO)[C@@H]1c1ccc(-c2ccccc2)cc1 | inactive
CN(C[C@H]1N[C@@H](CO)[C@H]1c1ccc(-c2cccc(F)c2)cc1)C(=O)C1CCC1 | inactive
COc1ccc(CCNC(=O)c2c(C)cc(=O)oc2C)cc1OC | inactive
CN(c1ccccc1)S(=O)(=O)c1ccc(C(=O)Nc2cccc(S(=O)(=O)N3CCOCC3)c2)cc1 | inactive
COCC(=O)N(C)C[C@H]1Oc2cc(-c3ccc(C#N)cc3)ccc2S(=O)(=O)N([C@H](C)CO)C[C@H]1C | inactive
COc1ccc(C#Cc2ccc3c(c2)O[C@H](CN(C)C(=O)CN2CCOCC2)[C@H](C)CN([C@@H](C)CO)S3(=O)=O)cc1 | inactive
COc1cccc(OCc2cc(/C=N/Nc3ccc(C(=O)O)cc3)ccc2OC)c1 | inactive
O=C(Nc1ccc(Cl)c(C(F)(F)F)c1)c1ccco1 | inactive
CCS(=O)(=O)Nc1ccc2c(c1)C(=O)N(C)C[C@@H](OC)[C@H](C)CN(CC1CCCC1)[C@H](C)CO2 | inactive
CC(C)Oc1ccc(C(CCN)C2CCCCC2)cc1 (centres undefined) | inactive
COC(=O)c1c(N)nc(C)n1-c1ccc(OC)cc1 | inactive
Cc1ccnc(Nc2nc(-c3c(C)nc4sccn34)cs2)c1 | inactive
C[C@H](NC(=O)C[C@@H]1CC[C@H]2[C@H](COc3ccc(NS(=O)(=O)c4ccc(Cl)cc4)cc3C(=O)N2C)O1)c1ccccc1 | inactive
COc1cccc(C(=O)Nc2ccc3c(c2)C(=O)N(C)[C@H]2CC[C@H](CC(=O)NCc4ccc(F)cc4)O[C@H]2CO3)c1 | inactive
Cc1ccc(-c2ccc3c(c2)O[C@H](CN(C)C(=O)CC2CC2)[C@H](C)CN([C@H](C)CO)S3(=O)=O)cc1 | inactive
CCC(=O)N(C)C[C@@H]1[C@@H](c2ccccc2)[C@H](CO)N1Cc1cccnc1 | inactive
